Source: PubChem BioAssay
Active and inactive are the calls of the source.

Assays:
[1] = E. coli DRC41 culture turbidity changes, primary screen, E. coli filamentation inducer project, strain DRC41, OD650, 48 h (AID 1152);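 also: E. coli MC1000 strain DRC41 lacking acrAB efflux pump and sulA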; settings: E. coli DRC41 (acrAB sulA), higher = more signal, called active from +8 up or from −8 down
[2] = small-molecule binders of probe aLefty1, primary screen, biochemical, small-molecule microarray, 635/667 nm fluorescence (AID 1153); settings: higher = more signal;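 also: score merges spot fluorescence with signal-to-noise ratio from the scanned slide images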
[3] = PSAC antagonists in infected red cells, primary screen, cell-based, P. falciparum Indochina, OD700, 1 h (AID 1154); settings: P. falciparum Indochina infected RBC osmotic lysis, higher = more signal, called active from +8 up or from −8 down
[4] = PSAC antagonists in infected red cells, primary screen, cell-based, P. falciparum Indochina, OD700, 2 h (AID 1155);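 also: lysis reports solute entry through the parasite surface anion channel PSAC; channel blockers reduce lysis of infected cells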; settings: P. falciparum Indochina infected erythrocytes, osmotic lysis OD700; higher = more signal, called active from +8 up or from −8 down
[5] = osmotic lysis modulators in infected erythrocytes, primary screen, PSAC antagonist project, cell-based, P. falciparum Indochina, OD700, 3 h (AID 1156); settings: higher = more signal, called active from +8 up or from −8 down
[6] = PSAC antagonists in infected red cells, primary screen, cell-based, P. falciparum Indochina, OD700, 18 h (AID 1157); settings: P. falciparum Indochina infected erythrocytes, osmotic lysis OD700, 18 h; higher = more signal, called active from +8 up or from −8 down
[7] = modulators of S6 phosphorylation in cells, primary screen, cell-based, A549, cytoblot, luminescence, serum-stimulated (AID 1158); settings: A549 phospho-S6 cytoblot, 5 h, higher = more signal;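 also: serum-stimulated A549 lung adenocarcinoma cells; signal is phosphorylated S6 detected by cytoblot immunostaining with HRP secondary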
[8] = biological target: NADPH oxidase 2 (Homo sapiens) (UniProt P04839); experiment: NOX2-dependent H2O2 signal modulators, primary screen, NOX inhibitor project, cell-based, HEK293-NOX2, PMA-stimulated, Amplex Red fluorescence (AID 1159); settings: 45 min, higher = more signal, called active from +8 up or from −8 down; also: test concentration not given here
[9] = biological target: NADPH oxidase 4 (Homo sapiens) (UniProt Q9NPH5); experiment: NOX4-dependent H2O2 signal modulators, primary screen, NOX inhibitor project, cell-based, HEK293-NOX4, tetracycline-induced, Amplex Red fluorescence (AID 1160); settings: 45 min, higher = more signal, called active from +8 up or from −8 down
[10] = biological target: NADPH oxidase 5 (Homo sapiens) (UniProt Q96PH1); experiment: NOX5-dependent H2O2 signal modulators, primary screen, NOX inhibitor project, cell-based, HEK293-NOX5, Amplex Red fluorescence (AID 1161); settings: HEK293-NOX5, ionomycin, 45 min, higher = more signal
[11] = A549 cell viability effects, profiling panel, calcein-AM fluorescence, 48 h, basal (AID 1162); settings: higher = more signal; also: test concentration not given here
[12] = adipocyte viability effects, profiling panel, cell-based, 3T3-L1 adipocytes, calcein-AM fluorescence, 48 h, basal (AID 1163); settings: 3T3-L1 adipocytes viability, higher = more signal; also: test concentration not given here
[13] = HepG2 cell viability effects, profiling panel, calcein-AM fluorescence, 48 h, basal (AID 1164); settings: higher = more signal; also: test concentration not given here
[14] = MM1S cell viability effects, profiling panel, calcein-AM fluorescence, 48 h, basal (AID 1165); settings: higher = more signal;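 also: viability of MM1S multiple myeloma cells under basal unstimulated conditions; test concentration not given here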
[15] = basal RPMI8226 viability, no added stimulus, profiling panel, cell-based, calcein-AM fluorescence, 48 h, PK04 Diversity Set (AID 1166); settings: RPMI8226 myeloma viability, higher = more signal;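 also: cells grown under basal conditions without added stimulus; test concentration not given here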
[16] = basal HepG2 mitochondrial membrane potential changes, profiling panel, cell-based, JC-1 fluorescence, 24 h, 100 nL compound (AID 1167); settings: higher = more signal; also: test concentration not given here
[17] = basal 3T3-L1 adipocyte mitochondrial potential changes, profiling panel, cell-based, JC-1 fluorescence, 3T3-L1 adipocytes, 24 h, 100 nL compound (AID 1168); settings: JC-1 mitochondrial fluorescence, higher = more signal, called active from +8 up or from −8 down; also: test concentration not given here
[18] = basal RPMI8226 mitochondrial membrane potential changes, profiling panel, cell-based, JC-1 fluorescence, 24 h, 100 nL compound (AID 1169); settings: RPMI8226 myeloma, JC-1 mitochondrial potential fluorescence, higher = more signal; also: test concentration not given here
[19] = basal MM1S mitochondrial membrane potential changes, profiling panel, cell-based, JC-1 fluorescence, 24 h, 100 nL compound (AID 1170); settings: higher = more signal; also: test concentration not given here
[20] = A549 lung cancer cell viability effects, profiling panel, resazurin fluorescence, 24 h, PK04 Diversity Set (AID 1171); settings: higher = more signal, called active from +8 up or from −8 down; also: test concentration not given here

NADPH oxidase 5 (Homo sapiens), sequence (Q96PH1 whole entry, looked up): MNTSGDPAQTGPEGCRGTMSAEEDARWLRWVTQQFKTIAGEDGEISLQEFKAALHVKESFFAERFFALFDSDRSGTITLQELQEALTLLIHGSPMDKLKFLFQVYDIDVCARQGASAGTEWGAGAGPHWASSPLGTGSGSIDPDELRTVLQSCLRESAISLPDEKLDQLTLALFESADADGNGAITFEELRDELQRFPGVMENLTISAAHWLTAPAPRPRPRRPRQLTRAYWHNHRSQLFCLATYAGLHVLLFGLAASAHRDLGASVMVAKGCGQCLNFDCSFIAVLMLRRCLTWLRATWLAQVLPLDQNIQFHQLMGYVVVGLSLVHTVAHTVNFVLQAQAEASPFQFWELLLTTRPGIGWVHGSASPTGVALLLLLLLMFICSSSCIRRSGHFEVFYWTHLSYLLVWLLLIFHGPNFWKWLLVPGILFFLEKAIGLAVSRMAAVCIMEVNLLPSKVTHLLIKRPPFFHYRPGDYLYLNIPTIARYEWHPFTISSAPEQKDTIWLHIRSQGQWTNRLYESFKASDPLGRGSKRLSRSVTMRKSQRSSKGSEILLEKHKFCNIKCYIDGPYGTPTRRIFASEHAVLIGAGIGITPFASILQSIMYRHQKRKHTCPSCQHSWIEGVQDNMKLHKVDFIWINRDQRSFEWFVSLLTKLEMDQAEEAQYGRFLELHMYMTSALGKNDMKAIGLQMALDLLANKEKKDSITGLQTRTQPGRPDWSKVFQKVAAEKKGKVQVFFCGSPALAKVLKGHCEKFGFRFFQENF
NADPH oxidase 2 (Homo sapiens), sequence (P04839 whole entry, looked up): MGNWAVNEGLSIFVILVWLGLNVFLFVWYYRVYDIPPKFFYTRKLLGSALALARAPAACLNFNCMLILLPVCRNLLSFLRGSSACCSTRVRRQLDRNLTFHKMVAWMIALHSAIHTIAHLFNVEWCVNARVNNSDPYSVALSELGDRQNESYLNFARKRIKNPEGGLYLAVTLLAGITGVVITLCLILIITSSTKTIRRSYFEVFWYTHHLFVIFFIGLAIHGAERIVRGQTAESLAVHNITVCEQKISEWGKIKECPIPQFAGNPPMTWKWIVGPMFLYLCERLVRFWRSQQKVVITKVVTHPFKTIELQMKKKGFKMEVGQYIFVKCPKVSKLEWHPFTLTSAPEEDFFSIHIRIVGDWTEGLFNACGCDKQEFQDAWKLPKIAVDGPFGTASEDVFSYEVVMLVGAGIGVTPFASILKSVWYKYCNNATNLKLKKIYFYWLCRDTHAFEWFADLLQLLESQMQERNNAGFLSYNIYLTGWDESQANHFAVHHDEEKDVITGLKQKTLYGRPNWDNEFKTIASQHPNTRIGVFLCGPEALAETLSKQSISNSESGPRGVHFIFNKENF
NADPH oxidase 4 (Homo sapiens), sequence (Q9NPH5 whole entry, looked up): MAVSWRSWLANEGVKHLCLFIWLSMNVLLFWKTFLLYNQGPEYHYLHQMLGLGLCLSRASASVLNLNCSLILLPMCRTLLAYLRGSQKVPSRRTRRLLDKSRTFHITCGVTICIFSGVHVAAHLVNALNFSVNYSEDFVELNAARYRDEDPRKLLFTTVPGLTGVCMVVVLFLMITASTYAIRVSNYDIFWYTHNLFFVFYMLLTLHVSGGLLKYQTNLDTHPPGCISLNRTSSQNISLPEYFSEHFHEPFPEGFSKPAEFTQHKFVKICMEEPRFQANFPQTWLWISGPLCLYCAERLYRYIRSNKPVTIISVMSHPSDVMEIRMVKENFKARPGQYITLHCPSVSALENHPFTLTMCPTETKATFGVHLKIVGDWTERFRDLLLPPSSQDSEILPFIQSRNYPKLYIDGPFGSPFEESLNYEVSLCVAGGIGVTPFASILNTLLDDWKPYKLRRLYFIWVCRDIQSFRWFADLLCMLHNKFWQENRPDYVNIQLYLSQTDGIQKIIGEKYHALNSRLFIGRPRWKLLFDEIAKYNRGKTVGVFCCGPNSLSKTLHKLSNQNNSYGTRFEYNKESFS

SMILES	z-score [1]	composite z-score [2]	z-score [3]	z-score [4]	z-score [5]	z-score [6]	z-score [7]	z-score [8]	z-score [9]	z-score [10]	z-score [11]	z-score [12]	z-score [13]	z-score [14]	z-score [15]	z-score [16]	z-score [17]	z-score [18]	z-score [19]	z-score [20]
COC(=O)[C@@]1(Cc2ccc(F)cc2)[C@H]2c3cc(C(=O)N(C)C)n(Cc4ccc(OC)c(OC)c4)c3C[C@H]2CN1C(=O)c1ccccc1	-1.19 (inactive)	0.109	0.933 (inactive)	-0.512 (inactive)	0.746 (inactive)	-1.37 (inactive)	2.19	-3.29 (inactive)	-1.97 (inactive)	-4.09	-0.74	0.272	-1.36	-1.13	-2.04	0.594	-0.512 (inactive)	0.0709	-0.7	-0.507 (inactive)
O=C1C2C=CC(C(O)c3ccc([N+](=O)[O-])cc3)N(Nc3ccc([N+](=O)[O-])cc3)C2C(=O)N1c1ccccc1 (stereo not given)	-1.39 (inactive)	0.446	12.9 (active)	1.96 (inactive)	0.958 (inactive)	1.02 (inactive)	-0.922	-1.24 (inactive)	-2.87 (inactive)	-2.36	-0.682	-1.1	0.0069	-0.0432	-1.81	-2.27	-2.73 (inactive)	-1.01	-1.48	-0.402 (inactive)
CC(=O)OC[C@H]1O[C@@H](ON=C[C@@H](C)[C@H](OCc2ccccc2)C(C)C)[C@H](OC(C)=O)[C@@H](OC(C)=O)[C@@H]1OC(C)=O	0.319 (inactive)	0.113	0.857 (inactive)	0.536 (inactive)	1.04 (inactive)	0.22 (inactive)	0.761	-0.72 (inactive)	0.404 (inactive)	-0.856	0.605	-0.466	0.471	0.614	0.048	-0.148	0.0097 (inactive)	0.386	-0.863	-1.23 (inactive)
CCOC(=O)NN=C1C[C@@H](O)[C@@H](O)[C@@H]2[C@@H]3C(=O)N(C(C)(C)C)C(=O)[C@@H]3CC[C@@H]12	-0.0206 (inactive)	-0.0601	0.209 (inactive)	-0.0313 (inactive)	-0.548 (inactive)	0.0353 (inactive)	-0.12	0.5 (inactive)	1.05 (inactive)	0.295	-0.571	-0.0947	-0.394	0.0284	-0.0464	-0.79	-0.911 (inactive)	0.329	0.243	-0.452 (inactive)
COC(=O)[C@@H]1N=C(c2ccc(OCCCO)cc2)O[C@@H]1c1ccccc1N=[N+]=[N-]	0.666 (inactive)	0.309	29.3 (active)	25.8 (active)	1.88 (inactive)	5.77 (inactive)	1.24	-1.24 (inactive)	-0.0584 (inactive)	-2.26	0.377	0.557	0.134	-1.58	-1.56	-0.682	0.761 (inactive)	-0.287	-0.218	0.4 (inactive)
COCCOC(=O)N1C(=O)[C@@]2(c3cc(C#CCNC(N)=O)ccc31)[C@H](c1ccccc1OCCO)N1[C@H](c3ccccc3)[C@H](c3ccccc3)OC(=O)[C@H]1[C@@H]2C(=O)N1CCN(c2ncccn2)CC1	0.981 (inactive)	0.15	2.11 (inactive)	-0.313 (inactive)	0.793 (inactive)	-2.06 (inactive)	2.82	1.63 (inactive)	1.09 (inactive)	-0.814	0.0249	0.457	1.37	0.541	1.12	-1.76	0.856 (inactive)	-0.847	-0.859	-1.27 (inactive)
CCCNC(=O)OC[C@H]1O[C@H](CCON=CC[C@@H]2C=C[C@H](OC(C)=O)[C@@H](COC(C)=O)O2)C=C[C@@H]1Oc1ccc(OC)cc1	-0.413 (inactive)	-0.145	1.6 (inactive)	0.405 (inactive)	0.126 (inactive)	0.392 (inactive)	-0.397	-1.02 (inactive)	0.143 (inactive)	-1.07	0.51	-0.217	-0.24	-0.516	-1.28	-1.14	-1.12 (inactive)	-0.057	0.306	0.248 (inactive)
CCOC(=O)[C@H](CC(C)C)NC(=O)CCC1CC(OC(=O)NCc2cccc3ccccc23)CC2(CCCC(COC(=O)NCCc3ccccc3OC)O2)O1 (stereo not given in full)	-0.596 (inactive)	-0.147	-1.28 (inactive)	-0.0901 (inactive)	-0.868 (inactive)	0.298 (inactive)	0.0059	0.527 (inactive)	0.69 (inactive)	1.02	-0.571	-0.187	-0.766	0.0779	-0.407	0.602	-0.0276 (inactive)	-0.0975	-0.157	0.45 (inactive)
CC[C@@H](c1ccccc1)n1c(=O)n2n(c1=O)[C@H]1[C@H](O)[C@@H]3O[C@@H]3C(=NOCC=C(C)CCC=C(C)C)[C@H]1CC2	-1.15 (inactive)	-0.241	1.27 (inactive)	0.719 (inactive)	0.0313 (inactive)	0.355 (inactive)	-0.45	2.38 (inactive)	-1.85 (inactive)	-1.35	-0.821	0.722	-1.48	-3.08	-3.74	-2.4	0.151 (inactive)	-0.829	0.198	-0.0334 (inactive)
COc1ccccc1CN1C(=O)c2ccccc2[C@@H](C(=O)NCC(F)(F)F)[C@@H]1c1ccc(CO)cc1	1.22 (inactive)	-0.242	2.54 (inactive)	0.346 (inactive)	-0.114 (inactive)	0.547 (inactive)	-0.189	0.629 (inactive)	0.732 (inactive)	-0.0947	1.4	-0.467	1.67	-0.127	1.04	1.62	0.913 (inactive)	0.28	-0.684	0.633 (inactive)
CC(C)(C)N1CC=CC23O[C@@H]4C=CCCOC(=O)C4[C@H]2C(=O)N(CCCCCO)[C@@H]3C1=O (stereo not given in full)	0.499 (inactive)	0.0919	1.03 (inactive)	0.396 (inactive)	1.98 (inactive)	0.159 (inactive)	-0.186	1.26 (inactive)	0.385 (inactive)	1.75	-0.415	0.231	2.16	1.87	0.227	0.705	0.18 (inactive)	0.117	-0.29	0.0951 (inactive)
CO[C@H]1COC(=O)[C@@H]2CCCN2C(=O)CC=C[C@@H](C)[C@H](OC)COC(=O)CC=C[C@@H]1C	0.604 (inactive)	-0.0974	-0.0558 (inactive)	-1.3 (inactive)	-0.464 (inactive)	-1.7 (inactive)	2.35	-0.331 (inactive)	0.631 (inactive)	0.557	0.346	1.04	1.01	0.292	0.84	1.23	0.252 (inactive)	-1.13	1.16	0.287 (inactive)
CCOC(=O)CCN1C(=O)[C@H]2[C@H]3[C@H](O)[C@H](O)CC(=NOC[C@@H](O)COCc4ccco4)[C@@H]3CC[C@H]2C1=O	0.401 (inactive)	0.0861	3.93 (inactive)	0.63 (inactive)	-0.403 (inactive)	0.403 (inactive)	-0.426	0.48 (inactive)	0.771 (inactive)	0.6	0.14	0.171	-0.324	0.366	0.557	-0.906	-0.125 (inactive)	-0.393	-0.49	-0.397 (inactive)
C=CCC(OC(C)=O)[C@@H]1[C@@H](N(Cc2cc3ccccc3o2)C(=O)Cc2ccc(F)cc2)c2cc(OCCCO)ccc2N1C(=O)Cc1ccc(OC)cc1 (stereo not given in full)	-0.778 (inactive)	-0.06	1.05 (inactive)	0.172 (inactive)	-0.67 (inactive)	-0.133 (inactive)	-0.597	0.2 (inactive)	0.727 (inactive)	-0.743	-0.382	0.569	0.585	-0.0962	0.228	1.16	-0.0927 (inactive)	0.774	-0.208	0.331 (inactive)
CCCNC(=O)OC[C@H]1O[C@H](CCON=C[C@@H](OC)[C@H](C)C=CCC(=O)OC)C=C[C@@H]1Oc1ccc(OC)cc1	-0.042 (inactive)	0.0889	4.4 (inactive)	0.143 (inactive)	-0.0652 (inactive)	0.368 (inactive)	0.0604	-1.56 (inactive)	0.00725 (inactive)	-2.76	0.0666	0.764	0.97	-0.902	0.122	-0.12	-0.277 (inactive)	0.0719	-0.118	1.2 (inactive)
C[C@@H]1C=CCC(=O)OC[C@H](C)C(=O)N[C@@H](C)C(=O)OC1	0.811 (inactive)	-0.0104	0.378 (inactive)	0.371 (inactive)	0.623 (inactive)	0.342 (inactive)	-0.276	-0.727 (inactive)	0.527 (inactive)	0.619	0.195	-0.112	-0.532	-0.131	-0.275	0.391	-0.871 (inactive)	-0.0436	-1.26	0.156 (inactive)
COC(=O)CC=C[C@@H](C)[C@@H](C=NO[C@@H](C)c1cc(-c2c(C)cc(C)cc2C)no1)OC	-1.45 (inactive)	0.0004	3.39 (inactive)	-0.032 (inactive)	0.505 (inactive)	-1.37 (inactive)	2.15	-1.04 (inactive)	-0.771 (inactive)	-3.87	-0.542	1.05	-0.618	0.0635	-0.466	-1.13	-0.613 (inactive)	-0.549	-1.19	0.16 (inactive)
Cc1ccc(S[C@]2(C(=O)O)CC(=O)N(Cc3ccccc3)[C@@H]2c2ccc(CO)cc2I)cc1	-0.308 (inactive)	0.157	13.9 (active)	2.07 (inactive)	1.47 (inactive)	0.842 (inactive)	-0.31	1.71 (inactive)	-2.26 (inactive)	0.38	0.282	0.181	0.0583	-2.82	-2.03	-0.862	-0.486 (inactive)	-0.551	-0.967	0.682 (inactive)
